For assay [1], the target named is T1, Serine/threonine-protein kinase Nek9 (Homo sapiens) (UniProt Q8TD19).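 Further: each value is a mean percent inhibition of NEK9.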
T1 sequence (whole entry): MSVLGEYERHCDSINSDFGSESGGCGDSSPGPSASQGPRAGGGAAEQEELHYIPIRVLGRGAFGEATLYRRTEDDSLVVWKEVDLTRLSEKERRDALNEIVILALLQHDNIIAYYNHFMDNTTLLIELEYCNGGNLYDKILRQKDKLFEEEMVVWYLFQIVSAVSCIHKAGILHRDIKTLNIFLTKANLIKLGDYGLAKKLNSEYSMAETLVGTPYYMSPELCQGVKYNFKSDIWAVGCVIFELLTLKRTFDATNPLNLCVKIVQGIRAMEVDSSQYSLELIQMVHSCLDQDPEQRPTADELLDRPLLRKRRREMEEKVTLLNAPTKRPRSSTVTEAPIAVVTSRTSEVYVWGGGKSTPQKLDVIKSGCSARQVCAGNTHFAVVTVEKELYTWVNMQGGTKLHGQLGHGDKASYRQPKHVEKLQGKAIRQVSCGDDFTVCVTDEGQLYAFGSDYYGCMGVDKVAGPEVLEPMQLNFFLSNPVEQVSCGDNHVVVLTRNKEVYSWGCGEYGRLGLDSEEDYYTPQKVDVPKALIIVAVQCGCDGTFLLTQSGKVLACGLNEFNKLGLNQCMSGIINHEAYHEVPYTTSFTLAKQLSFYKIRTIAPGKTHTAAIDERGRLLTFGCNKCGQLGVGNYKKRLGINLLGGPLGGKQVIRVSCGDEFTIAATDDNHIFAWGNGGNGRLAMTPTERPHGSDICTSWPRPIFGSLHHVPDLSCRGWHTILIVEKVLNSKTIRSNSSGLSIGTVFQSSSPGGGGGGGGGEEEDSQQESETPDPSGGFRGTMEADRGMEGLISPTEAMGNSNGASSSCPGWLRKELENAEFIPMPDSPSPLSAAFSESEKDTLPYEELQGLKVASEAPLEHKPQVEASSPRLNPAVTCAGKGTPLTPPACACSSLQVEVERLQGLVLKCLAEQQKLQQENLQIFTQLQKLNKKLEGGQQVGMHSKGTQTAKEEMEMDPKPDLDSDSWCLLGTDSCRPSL
The settings on record: at 1 µM.

Assay [2] has as its target Serine/threonine-protein kinase PLK1 (Homo sapiens) (UniProt P53350). The settings on record: at 0.1 µM.
The target is the same in assay [3]. The settings on record: at 1 µM.
Assay [4] has as its target T2, Dual specificity protein kinase TTK (Homo sapiens) (UniProt P33981).
T2 sequence (whole entry): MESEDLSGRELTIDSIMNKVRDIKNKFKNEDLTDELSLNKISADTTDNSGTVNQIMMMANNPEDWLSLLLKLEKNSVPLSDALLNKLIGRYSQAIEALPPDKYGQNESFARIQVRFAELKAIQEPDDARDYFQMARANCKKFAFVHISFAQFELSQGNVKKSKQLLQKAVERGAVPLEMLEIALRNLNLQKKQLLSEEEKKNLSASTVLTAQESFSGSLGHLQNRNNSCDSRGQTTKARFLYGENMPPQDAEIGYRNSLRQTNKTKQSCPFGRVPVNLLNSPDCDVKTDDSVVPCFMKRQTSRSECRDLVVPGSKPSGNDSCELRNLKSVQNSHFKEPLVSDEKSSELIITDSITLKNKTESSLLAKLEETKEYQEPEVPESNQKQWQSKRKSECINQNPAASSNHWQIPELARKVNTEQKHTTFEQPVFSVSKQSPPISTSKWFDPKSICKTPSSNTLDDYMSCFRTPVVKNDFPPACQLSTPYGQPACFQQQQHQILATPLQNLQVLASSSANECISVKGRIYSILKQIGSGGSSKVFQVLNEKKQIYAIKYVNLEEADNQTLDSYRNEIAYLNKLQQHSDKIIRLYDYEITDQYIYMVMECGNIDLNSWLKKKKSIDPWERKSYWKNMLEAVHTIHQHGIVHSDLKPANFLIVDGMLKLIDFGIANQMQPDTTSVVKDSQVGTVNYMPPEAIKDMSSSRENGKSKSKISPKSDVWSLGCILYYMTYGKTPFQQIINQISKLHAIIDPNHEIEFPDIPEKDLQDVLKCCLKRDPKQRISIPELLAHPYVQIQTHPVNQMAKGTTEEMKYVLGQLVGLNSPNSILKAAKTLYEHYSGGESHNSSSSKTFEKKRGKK
The settings on record: at 0.1 µM.

The subject of assay [5] is T3, Receptor-type tyrosine-protein kinase FLT3 (Homo sapiens), P36888 [D835Y].
T3 sequence (whole entry): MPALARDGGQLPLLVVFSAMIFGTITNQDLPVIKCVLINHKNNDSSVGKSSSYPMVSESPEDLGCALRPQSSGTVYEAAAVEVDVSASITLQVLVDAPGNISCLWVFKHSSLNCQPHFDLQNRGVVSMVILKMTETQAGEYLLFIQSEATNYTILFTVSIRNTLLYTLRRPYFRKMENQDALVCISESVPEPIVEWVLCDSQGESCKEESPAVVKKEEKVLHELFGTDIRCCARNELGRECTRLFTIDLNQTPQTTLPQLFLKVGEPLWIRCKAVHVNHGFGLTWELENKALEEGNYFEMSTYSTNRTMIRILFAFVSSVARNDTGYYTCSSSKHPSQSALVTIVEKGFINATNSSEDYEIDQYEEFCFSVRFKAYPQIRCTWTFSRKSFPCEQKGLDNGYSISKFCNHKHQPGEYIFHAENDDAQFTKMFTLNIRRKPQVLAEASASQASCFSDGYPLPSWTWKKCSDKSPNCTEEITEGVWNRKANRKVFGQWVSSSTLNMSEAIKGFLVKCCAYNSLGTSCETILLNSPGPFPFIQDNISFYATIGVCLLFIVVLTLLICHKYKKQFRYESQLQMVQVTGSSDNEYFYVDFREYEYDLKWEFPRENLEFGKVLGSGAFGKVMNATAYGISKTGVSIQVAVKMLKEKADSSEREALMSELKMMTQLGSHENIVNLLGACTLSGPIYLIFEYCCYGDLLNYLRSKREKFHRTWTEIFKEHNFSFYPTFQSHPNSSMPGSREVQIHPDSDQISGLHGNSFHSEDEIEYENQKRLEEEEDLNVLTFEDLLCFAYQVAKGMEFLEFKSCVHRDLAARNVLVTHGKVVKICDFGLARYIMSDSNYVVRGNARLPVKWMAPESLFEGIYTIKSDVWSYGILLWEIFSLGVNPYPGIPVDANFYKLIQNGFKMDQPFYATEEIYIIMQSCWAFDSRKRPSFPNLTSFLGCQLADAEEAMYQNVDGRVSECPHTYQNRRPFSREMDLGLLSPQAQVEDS
The settings on record: at 1 µM.

The target in assay [6] is Vascular endothelial growth factor receptor 3 (Homo sapiens) (UniProt P35916). The settings on record: at 0.1 µM.
For assay [7] the target is unchanged. The settings on record: at 1 µM.
Assay [8] deals with Macrophage colony-stimulating factor 1 receptor (Homo sapiens) (UniProt P07333). The settings on record: at 0.1 µM.
For assay [9] the target is unchanged. The settings on record: at 1 µM.
In assay [10] the target is Tyrosine-protein kinase Fyn (Homo sapiens) (UniProt P06241). The settings on record: at 0.1 µM.
For assay [11] the target is unchanged. The settings on record: at 1 µM.
The target of assay [12] is Tyrosine-protein kinase HCK (Homo sapiens) (UniProt P08631). The settings on record: at 0.1 µM.
The target is the same in assay [13]. The settings on record: at 1 µM.
The target of assay [14] is Insulin-like growth factor 1 receptor (Homo sapiens) (UniProt P08069). The settings on record: at 0.1 µM.
The target is the same in assay [15]. The settings on record: at 1 µM.
The target in assay [16] is Insulin receptor (Homo sapiens) (UniProt P06213). The settings on record: at 0.1 µM.
For assay [17] the target is unchanged. The settings on record: at 1 µM.
Assay [18] deals with Insulin receptor-related protein (Homo sapiens) (UniProt P14616). The settings on record: at 0.1 µM.
For assay [19] the target is unchanged. The settings on record: at 1 µM.
Assay [20] concerns the target T4, Tyrosine-protein kinase ITK/TSK (Homo sapiens) (UniProt Q08881).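 Further: mean percent inhibition of ITK from the GSK PKIS screen.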
T4 sequence (whole entry): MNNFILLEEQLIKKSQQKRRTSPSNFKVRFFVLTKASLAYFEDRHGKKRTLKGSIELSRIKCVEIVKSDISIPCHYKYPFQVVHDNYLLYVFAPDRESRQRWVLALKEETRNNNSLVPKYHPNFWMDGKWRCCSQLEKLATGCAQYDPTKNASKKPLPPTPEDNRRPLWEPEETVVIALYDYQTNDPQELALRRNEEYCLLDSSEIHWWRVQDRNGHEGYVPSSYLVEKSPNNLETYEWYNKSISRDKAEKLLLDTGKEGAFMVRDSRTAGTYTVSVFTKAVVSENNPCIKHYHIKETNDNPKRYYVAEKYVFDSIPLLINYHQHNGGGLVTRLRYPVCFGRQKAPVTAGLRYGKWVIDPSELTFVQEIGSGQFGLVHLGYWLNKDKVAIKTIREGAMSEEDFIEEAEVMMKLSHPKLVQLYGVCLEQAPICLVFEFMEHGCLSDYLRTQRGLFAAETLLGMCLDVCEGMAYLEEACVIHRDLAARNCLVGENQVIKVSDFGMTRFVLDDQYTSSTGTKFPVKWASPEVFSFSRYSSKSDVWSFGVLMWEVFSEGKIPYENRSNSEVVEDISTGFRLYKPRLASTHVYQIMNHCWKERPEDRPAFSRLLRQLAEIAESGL
The settings on record: at 0.1 µM.

Chain of Macrophage colony-stimulating factor 1 receptor (Homo sapiens) (P07333 whole entry): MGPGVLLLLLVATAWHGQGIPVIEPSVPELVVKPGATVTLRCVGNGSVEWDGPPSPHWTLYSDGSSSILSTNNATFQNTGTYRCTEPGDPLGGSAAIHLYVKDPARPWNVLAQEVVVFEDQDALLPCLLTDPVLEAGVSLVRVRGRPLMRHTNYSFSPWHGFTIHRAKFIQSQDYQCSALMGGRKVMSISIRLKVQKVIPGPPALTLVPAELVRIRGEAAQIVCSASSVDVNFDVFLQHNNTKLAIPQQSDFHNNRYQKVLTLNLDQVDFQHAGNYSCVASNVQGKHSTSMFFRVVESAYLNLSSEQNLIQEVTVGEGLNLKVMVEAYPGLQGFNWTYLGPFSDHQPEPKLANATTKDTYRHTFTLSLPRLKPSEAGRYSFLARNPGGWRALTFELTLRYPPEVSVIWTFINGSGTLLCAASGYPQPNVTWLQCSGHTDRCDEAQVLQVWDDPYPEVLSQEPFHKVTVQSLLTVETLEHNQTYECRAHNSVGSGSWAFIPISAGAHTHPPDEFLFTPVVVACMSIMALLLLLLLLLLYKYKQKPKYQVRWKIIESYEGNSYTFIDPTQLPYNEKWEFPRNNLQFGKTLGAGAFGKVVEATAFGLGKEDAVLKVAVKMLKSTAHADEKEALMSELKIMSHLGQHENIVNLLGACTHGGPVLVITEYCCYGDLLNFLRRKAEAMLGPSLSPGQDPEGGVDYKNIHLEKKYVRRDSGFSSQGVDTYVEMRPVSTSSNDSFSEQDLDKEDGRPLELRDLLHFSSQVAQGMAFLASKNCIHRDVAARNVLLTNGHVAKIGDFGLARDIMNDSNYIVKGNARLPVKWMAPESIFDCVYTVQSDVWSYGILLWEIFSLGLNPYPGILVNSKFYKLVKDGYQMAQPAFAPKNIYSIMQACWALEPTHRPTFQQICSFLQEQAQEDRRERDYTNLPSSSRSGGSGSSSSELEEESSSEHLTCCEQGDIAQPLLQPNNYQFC
Chain of Insulin-like growth factor 1 receptor (Homo sapiens) (P08069 31-736 limits assumed): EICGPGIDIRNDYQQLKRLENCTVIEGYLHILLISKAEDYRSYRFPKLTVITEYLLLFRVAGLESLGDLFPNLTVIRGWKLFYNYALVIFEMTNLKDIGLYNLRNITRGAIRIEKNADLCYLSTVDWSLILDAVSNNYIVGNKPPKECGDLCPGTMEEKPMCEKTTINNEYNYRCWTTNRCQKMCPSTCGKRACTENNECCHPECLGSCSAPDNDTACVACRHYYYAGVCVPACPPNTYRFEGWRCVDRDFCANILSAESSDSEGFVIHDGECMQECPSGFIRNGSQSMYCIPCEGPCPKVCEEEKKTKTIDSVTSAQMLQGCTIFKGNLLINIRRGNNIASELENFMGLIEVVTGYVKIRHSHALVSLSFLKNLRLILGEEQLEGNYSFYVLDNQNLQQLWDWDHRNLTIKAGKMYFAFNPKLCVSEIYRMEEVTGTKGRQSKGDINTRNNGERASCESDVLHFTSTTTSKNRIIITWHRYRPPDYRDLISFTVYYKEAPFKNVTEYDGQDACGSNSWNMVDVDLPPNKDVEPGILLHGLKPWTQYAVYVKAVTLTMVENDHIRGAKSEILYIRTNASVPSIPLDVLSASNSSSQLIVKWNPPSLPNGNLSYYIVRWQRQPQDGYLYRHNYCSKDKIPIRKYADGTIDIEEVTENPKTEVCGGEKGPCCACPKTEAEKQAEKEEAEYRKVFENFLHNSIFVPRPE
Chain of Insulin-like growth factor 1 receptor (Homo sapiens) (P08069 741-1367 limits assumed): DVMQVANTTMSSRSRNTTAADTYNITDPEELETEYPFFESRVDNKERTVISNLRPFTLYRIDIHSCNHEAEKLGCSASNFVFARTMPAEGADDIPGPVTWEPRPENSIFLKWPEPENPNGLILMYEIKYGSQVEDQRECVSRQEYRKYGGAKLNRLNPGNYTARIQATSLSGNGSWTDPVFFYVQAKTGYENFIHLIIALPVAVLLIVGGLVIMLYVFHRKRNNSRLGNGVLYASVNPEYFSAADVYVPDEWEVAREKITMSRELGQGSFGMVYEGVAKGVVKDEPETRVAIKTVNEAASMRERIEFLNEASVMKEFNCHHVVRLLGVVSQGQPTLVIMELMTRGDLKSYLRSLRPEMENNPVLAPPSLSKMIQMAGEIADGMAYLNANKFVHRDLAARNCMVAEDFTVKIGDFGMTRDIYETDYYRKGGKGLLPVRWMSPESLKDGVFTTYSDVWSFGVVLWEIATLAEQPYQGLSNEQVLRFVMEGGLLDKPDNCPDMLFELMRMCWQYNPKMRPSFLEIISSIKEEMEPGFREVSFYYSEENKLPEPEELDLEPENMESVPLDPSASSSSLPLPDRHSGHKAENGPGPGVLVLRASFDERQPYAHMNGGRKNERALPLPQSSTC
Chain of Serine/threonine-protein kinase PLK1 (Homo sapiens) (P53350 whole entry): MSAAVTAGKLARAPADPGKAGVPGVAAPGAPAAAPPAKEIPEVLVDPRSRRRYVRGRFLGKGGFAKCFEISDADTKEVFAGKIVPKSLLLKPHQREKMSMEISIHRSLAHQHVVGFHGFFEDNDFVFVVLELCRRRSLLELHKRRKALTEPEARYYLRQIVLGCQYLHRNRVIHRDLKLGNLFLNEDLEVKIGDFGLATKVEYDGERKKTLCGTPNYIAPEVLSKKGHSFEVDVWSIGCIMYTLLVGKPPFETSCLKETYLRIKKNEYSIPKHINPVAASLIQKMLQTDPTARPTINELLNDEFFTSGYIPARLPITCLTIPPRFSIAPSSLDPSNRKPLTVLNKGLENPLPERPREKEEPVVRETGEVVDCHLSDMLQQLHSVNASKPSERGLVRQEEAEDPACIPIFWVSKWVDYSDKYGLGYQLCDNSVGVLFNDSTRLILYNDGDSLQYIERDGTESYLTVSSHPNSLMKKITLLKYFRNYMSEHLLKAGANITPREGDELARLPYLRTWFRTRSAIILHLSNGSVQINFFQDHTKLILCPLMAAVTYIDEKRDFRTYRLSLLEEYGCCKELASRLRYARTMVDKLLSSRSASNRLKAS
Chain of Tyrosine-protein kinase Fyn (Homo sapiens) (P06241 2-537 limits assumed): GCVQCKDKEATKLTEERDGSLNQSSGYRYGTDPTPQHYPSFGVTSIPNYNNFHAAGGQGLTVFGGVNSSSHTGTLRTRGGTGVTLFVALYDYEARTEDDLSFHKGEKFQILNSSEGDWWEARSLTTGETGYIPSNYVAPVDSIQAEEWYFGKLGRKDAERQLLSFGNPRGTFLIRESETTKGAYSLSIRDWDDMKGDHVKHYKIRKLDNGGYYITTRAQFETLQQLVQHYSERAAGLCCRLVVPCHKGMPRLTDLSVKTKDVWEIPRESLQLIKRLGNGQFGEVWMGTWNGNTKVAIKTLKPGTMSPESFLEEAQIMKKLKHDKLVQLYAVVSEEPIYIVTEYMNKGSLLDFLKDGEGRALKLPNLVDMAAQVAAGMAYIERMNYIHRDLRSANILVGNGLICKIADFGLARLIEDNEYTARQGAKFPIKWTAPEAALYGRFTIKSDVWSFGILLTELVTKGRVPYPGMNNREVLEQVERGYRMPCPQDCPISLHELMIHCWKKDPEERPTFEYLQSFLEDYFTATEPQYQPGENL
Chain of Insulin receptor (Homo sapiens) (P06213 28-758 limits assumed): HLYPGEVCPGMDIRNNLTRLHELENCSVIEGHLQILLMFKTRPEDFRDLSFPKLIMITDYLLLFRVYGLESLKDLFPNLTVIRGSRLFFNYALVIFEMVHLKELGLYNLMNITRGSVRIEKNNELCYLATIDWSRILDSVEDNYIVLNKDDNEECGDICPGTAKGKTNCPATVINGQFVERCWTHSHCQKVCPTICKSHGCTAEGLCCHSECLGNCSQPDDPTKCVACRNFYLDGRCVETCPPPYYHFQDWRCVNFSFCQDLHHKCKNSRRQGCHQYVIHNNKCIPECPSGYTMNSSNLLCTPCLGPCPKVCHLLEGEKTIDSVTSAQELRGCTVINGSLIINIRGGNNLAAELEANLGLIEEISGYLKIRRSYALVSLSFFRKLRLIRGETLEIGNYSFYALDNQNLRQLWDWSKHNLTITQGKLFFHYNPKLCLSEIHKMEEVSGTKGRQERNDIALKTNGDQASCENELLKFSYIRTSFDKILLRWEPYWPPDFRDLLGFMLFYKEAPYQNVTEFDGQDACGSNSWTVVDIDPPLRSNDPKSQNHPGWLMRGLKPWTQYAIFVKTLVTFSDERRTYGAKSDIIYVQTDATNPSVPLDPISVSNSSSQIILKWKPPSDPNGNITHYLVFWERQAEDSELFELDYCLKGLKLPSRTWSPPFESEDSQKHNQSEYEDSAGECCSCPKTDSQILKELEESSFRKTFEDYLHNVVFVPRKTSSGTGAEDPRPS
Chain of Insulin receptor (Homo sapiens) (P06213 763-1382 limits assumed): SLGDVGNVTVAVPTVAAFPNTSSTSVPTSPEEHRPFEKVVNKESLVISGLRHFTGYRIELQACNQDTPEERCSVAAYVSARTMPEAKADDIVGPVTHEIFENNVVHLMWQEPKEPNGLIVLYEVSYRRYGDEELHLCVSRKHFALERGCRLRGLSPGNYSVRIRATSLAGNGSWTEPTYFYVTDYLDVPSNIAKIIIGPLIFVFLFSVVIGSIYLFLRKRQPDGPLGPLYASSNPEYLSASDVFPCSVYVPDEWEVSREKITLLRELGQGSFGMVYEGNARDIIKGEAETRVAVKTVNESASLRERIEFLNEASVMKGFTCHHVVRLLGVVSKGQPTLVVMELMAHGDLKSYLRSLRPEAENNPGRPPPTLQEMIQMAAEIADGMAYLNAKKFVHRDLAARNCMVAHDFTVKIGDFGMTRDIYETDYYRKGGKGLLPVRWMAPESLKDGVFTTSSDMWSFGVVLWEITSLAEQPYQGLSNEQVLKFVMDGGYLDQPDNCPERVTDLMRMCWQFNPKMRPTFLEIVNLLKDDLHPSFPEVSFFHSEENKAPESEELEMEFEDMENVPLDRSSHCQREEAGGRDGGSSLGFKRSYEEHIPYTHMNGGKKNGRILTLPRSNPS

Regarding `CN(c1ccc(NC(=O)Nc2ccc(OC(F)(F)F)cc2)cc1)c1ccnc(Nc2cccc(S(N)(=O)=O)c2)n1`, the inhibition in [1] is 17.1%; in [2] it was 2.14%; in assay [3], -0.02%; in assay [4], 4.18%; in assay [5] it was 43.2%; in [6], 37.5%. In addition, the inhibition is 90.1% in assay [7]; 42.6% in assay [8]; 86.1% in assay [9]; 8.93% in assay [10]; 53.5% in assay [11]; 25.2% in [12]. Moreover, the inhibition in assay [13] was 77.3%; in [14], -1.04%; in [15], 0.46%; in assay [16], 1.9%; in assay [17] it was 2.39%; in assay [18], 0.67%. Besides, the inhibition in [19] came to 3.26%; in assay [20], 10.6%.
Consider `NS(=O)(=O)c1ccc(Nc2cc(-c3cccc(O)c3)n[nH]2)cc1`, for which the inhibition came to 2.91% in assay [1]; 5.76% in assay [2]; 4.69% in [3]; 16% in assay [4]; 30.9% in assay [5]; 6.76% in assay [6]. The inhibition is 6.9% in [7]; 5.17% in assay [8]; 15.4% in [9]; 4.67% in [10]; 2.45% in assay [11]; 5.06% in assay [12]. Moreover, the inhibition in [13] was found to be 11.7%; in assay [14], 5.98%; in [15], 5.23%; in assay [16], 3.33%; in assay [17], 3.4%; in assay [18] it was 6.28%. The inhibition was 2.76% in assay [19] and 2.78% in assay [20].
As to `COc1cc2ncnc(Nc3ccc4c(cnn4Cc4ccccc4)c3)c2cc1OC`, the inhibition in [1] is 8.26%; in [2], 3.61%; in assay [3], 3.2%; in assay [4], 10.4%; in assay [5] it was 2.33%; in [6], 4.91%. The inhibition in [7] was 15%; in assay [8], -1.86%; in assay [9], 3.16%; in assay [10], 7.78%; in assay [11], 35.7%; in [12] it was 11.4%. The inhibition is 48.5% in [13]; -1.14% in [14]; -0.72% in [15]; 2.75% in assay [16]; 3.75% in assay [17]; 0.39% in assay [18]. Also, the inhibition came to 2.09% in [19] and 0.88% in assay [20].
Take `Cc1ccc(C(=O)NC2CC2)cc1-c1ccc2[nH]ncc2c1`: the inhibition in [1] was -2.78%; in assay [2], -2.55%; in assay [3] it was -0.76%; in [4], -7.32%; in assay [5] it was 3.33%; in assay [6], -0.16%. Moreover, the inhibition was 1.13% in assay [7]; -5.43% in [8]; 4.56% in assay [9]; -0.87% in [10]; 0.93% in assay [11]; -3.84% in assay [12]. For the same molecule, the inhibition in [13] was -2.13%; in assay [14] it was 29.6%; in assay [15] it was -5.48%; in assay [16], 0.44%; in assay [17], -2.94%; in [18], -3.94%. Further, the inhibition in [19] is -4.42%; in assay [20], -2.18%.
Regarding `CC(C)c1ccc(Nc2nccc(-c3cnn4ncccc34)n2)cc1`, the inhibition in assay [1] came to 11%; in assay [2], 2.9%; in [3], 4.81%; in [4], 5.54%; in [5], 23.1%; in [6], 0.79%. For the same molecule, the inhibition is 9.77% in assay [7]; 23% in assay [8]; 72.1% in [9]; 1.04% in assay [10]; 6.49% in [11]; 4% in assay [12]. The inhibition in [13] turned out to be 8.83%; in assay [14] it was 11.8%; in [15], 53.1%; in [16], 10.2%; in [17] it was 48.2%; in assay [18] it was 2.81%. For the same molecule, the inhibition worked out at 8.71% in assay [19] and 0.75% in assay [20].
As to `NS(=O)(=O)c1ccc(N/N=C2\C(=O)Nc3ccc(Cl)cc32)cc1`, the inhibition in assay [1] came to 9.42%; in [2] it was 1.63%; in [3], 2.65%; in assay [4], 14%; in [5], 16.4%; in assay [6], 4.36%. Moreover, the inhibition came out at 9.79% in [7]; 3.24% in assay [8]; 31.8% in assay [9]; 0.23% in assay [10]; 8.06% in [11]; 5% in assay [12]. The inhibition in assay [13] turned out to be 11.4%; in [14] it was 6.7%; in [15] it was 4.64%; in assay [16], 1.04%; in [17], 2.77%; in [18] it was 3.26%. For the same molecule, the results for the inhibition in [19] and in [20] were 3.42% and 0.97%, respectively.

For orientation: inhibition means the change of the read-out against control, counted positive when it falls.

Source of the values: ChEMBL document CHEMBL1961873, “Compounds: GSK PKIS; Assays: Nanosyn kinase panel” (2012).
